Type in all cases: functional
The target in test [1] is Solute carrier family 2, facilitated glucose transporter member 1 (Homo sapiens) (UniProt P11166). Briefly: ST_JUDE_LEISH: Cytotoxicity at 2uM final concentration against transgenic Leishmania Mexicana promastigotes LmGLUT1 that are glucose transport deficient and complemented with the human glucose transporter GLUT1. Activity is measured by DNA content using SYBR green in vitro.

The target in test [2] is Hexose transporter 1 (Plasmodium falciparum) (UniProt O97467). As to the kind of experiment: ST_JUDE_LEISH: Cytotoxicity at 2uM final concentration against transgenic Leishmania Mexicana promastigotes LmPfHT that are glucose transport deficient and complemented with the Plasmodium falciparum hexose transporter. Activity is measured by DNA content using SYBR green in vitro.

Test [3] has as its target Glucose transporter (Leishmania mexicana) (UniProt O61059). Briefly: ST_JUDE_LEISH: Cytotoxicity at 2uM final concentration against transgenic Leishmania Mexicana promastigotes LmGT2 that are glucose transport deficient and complemented with the L. Mexicana glucose transporter 2. Activity is measured by DNA content using SYBR green in vitro.

Solute carrier family 2, facilitated glucose transporter member 1 (Homo sapiens), sequence (P11166 whole entry): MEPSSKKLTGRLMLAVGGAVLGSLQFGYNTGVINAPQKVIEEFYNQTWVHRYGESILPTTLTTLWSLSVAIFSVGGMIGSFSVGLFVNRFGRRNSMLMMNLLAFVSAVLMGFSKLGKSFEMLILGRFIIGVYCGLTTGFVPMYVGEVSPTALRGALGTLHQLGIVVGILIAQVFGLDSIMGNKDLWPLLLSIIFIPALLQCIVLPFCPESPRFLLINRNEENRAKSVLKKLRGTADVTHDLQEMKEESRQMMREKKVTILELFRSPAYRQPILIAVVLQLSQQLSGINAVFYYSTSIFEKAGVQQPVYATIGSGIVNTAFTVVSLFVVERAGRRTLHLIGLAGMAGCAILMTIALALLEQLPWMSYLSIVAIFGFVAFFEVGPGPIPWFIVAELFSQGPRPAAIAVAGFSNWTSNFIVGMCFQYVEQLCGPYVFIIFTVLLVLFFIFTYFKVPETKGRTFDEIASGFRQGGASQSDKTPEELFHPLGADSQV

Regarding `Cc1nnsc1C(=O)Nc1ccc(-c2ccc(-c3nc4cccc(C)c4[nH]3)s2)cc1`, the inhibition in test [1] was determined as 5.61%; in test [2], 2.76%; in test [3], 2.44%.

Turning to `O=C(NC1CC1)c1cnc(N2CCCC(c3ccccc3)C2)c(Cl)c1` (configuration not stated), the inhibition in test [1] is 0.97%; in test [2] it was -0.31%; in test [3], -4.58%.

Take `FC(F)(F)c1cccc(CNCCCCCNCc2ccc(Cl)cc2)c1`: the figures for the inhibition in test [1], in test [2] and in test [3] were 2.96%, 1.16% and -0.19%, respectively.

`O=C(N[C@@H](Cc1ccccc1)C(=O)NC1CCCCCC1)c1ccc(O)c(-c2ccc(Cl)c(Cl)c2)c1`: the inhibition worked out at 3.99% in test [1], 3.77% in test [2] and 3.08% in test [3].

`CCN(CC)CCN(Cc1ccc(-c2ccc(C(F)(F)F)cc2)cc1)C(=O)Cn1c(CCc2cccc(F)c2F)c(C)c(=O)c2ccccc21`: the inhibition is 1.84% in test [1], 1.5% in test [2] and 3.04% in test [3].

On to `CC1(C)N=C(NC(=O)Nc2ccc([N+](=O)[O-])cc2)N=C(N)N1OCc1cccc2ccccc12`, for which the inhibition in test [1] was found to be 2.41%; in test [2] it was 4.36%; in test [3], 5.77%.

As for `Cc1cccc(C)c1CNc1ccnc2cc(Br)ccc12`, the results for the inhibition in test [1], in test [2] and in test [3] were 9.73%, 8.34% and 5.92%, respectively.

Consider `CN(C)CCCNc1ncnc2c1[nH]c1ccc(Cl)cc12`, for which the inhibition was found to be 1.91% in test [1], 3.62% in test [2] and 1.6% in test [3].

Take `CCCCOC(=O)NCCCC[C@H](NC(=O)OC(C)(C)C)C(=O)N[C@H](C(=O)OC(c1ccccc1)c1ccccc1)[C@H]1O[C@@H](n2ccc(=O)[nH]c2=O)[C@@H]2OC(C)(C)O[C@@H]21`: the inhibition in test [1] is 0.88%; in test [2], 0.71%; in test [3] it was 0.44%.

Turning to `COc1ccc(Nc2nccc(N3CCC(NC(=O)Nc4cc(C)ccc4C)C3)n2)cc1` (configuration not stated), the inhibition in test [1] was 10.3%; in test [2], 7.52%; in test [3], 9.76%.

For `COC(=O)c1cccc(CNCc2ccc(-c3ccc(-c4nc5cc(C(F)(F)F)ccc5[nH]4)cc3)cc2)c1`, the inhibition in test [1] was 3.94%; in test [2], 1.94%; in test [3] it was 2.35%.

Turning to `CC(C)Oc1ccc2c(c1)OC(c1ccccc1)(C(F)(F)F)NC2=O` (configuration not stated), the values for the inhibition in test [1], in test [2] and in test [3] were 14.6%, 12.2% and 7.18%, respectively.

For the compound `O=C(NCC(c1ccc(C(F)(F)F)cc1)N1CCCC1)c1cc(-c2ccncc2)c(-c2cccc(O)c2)o1` (configuration not stated), the inhibition in test [1] is 0.81%; in test [2], -0.82%; in test [3] it was -0.08%.

`CC(=O)Nc1ccc(C(=O)Nc2cccc(-c3cccc(-c4nc5cc(F)ccc5[nH]4)c3)c2)cn1`: the results for the inhibition in test [1], in test [2] and in test [3] were 7.97%, 10.8% and 3.74%, respectively.

(Values after ChEMBL document CHEMBL3433997, “St. Jude Leishmania screening dataset” (2016).)
